The text below walks through data of PubChem BioAssay AID1851 (National Center for Advancing Translational Sciences (NCATS), 2009).

The AC50 is the midpoint of the concentration-response curve, whichever way the signal moves.

The structures appear in SMILES notation. The campaign covered roughly 16,000 compounds. About 5,100 (32%) were called active. Not shown: some 25% with an inconclusive outcome. The list shows a part of the results. Values without a mark were called inactive. The call rests on the fitted dose curve; in most records, active means well fitted curve in the direction sought with a large enough effect; inconclusive means small, poorly fitted or top-dose-only effect, or effect the other way; inactive means no such curve, though single readings can be large or run the other way.
On the % scale 0 is the no-effect control and ±100 the full control effect.

In this assay the target is Cytochrome P450 3A4 (Homo sapiens) (UniProt P08684). The assay is described as follows: Cytochrome panel assay with activity outcomes. To be noted: recombinant CYP, pro-luciferin dealkylation, luminescence, p450-cyp3a4; series mostly up to 57.1 µM.
Chain of Cytochrome P450 3A4 (Homo sapiens) (P08684 whole entry, looked up): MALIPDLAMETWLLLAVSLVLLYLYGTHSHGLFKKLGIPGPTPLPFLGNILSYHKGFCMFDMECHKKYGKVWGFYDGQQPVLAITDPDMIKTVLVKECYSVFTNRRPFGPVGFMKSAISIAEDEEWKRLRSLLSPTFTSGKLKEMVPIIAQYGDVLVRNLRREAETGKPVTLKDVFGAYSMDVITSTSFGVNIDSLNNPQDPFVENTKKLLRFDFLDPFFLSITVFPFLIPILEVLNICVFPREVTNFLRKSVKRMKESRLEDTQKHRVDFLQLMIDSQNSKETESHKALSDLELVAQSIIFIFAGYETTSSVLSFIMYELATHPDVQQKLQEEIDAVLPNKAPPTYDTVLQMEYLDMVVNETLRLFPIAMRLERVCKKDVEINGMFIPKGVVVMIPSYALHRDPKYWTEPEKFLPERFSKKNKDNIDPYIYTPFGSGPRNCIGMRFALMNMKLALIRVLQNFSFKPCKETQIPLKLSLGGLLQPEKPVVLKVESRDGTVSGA
As to `COC(=O)c1ccc(Oc2nc(N(C)C)nc(N3CCOCC3)n2)cc1`, the activity, negative = inhibition was 14.7% [at 11.4 µM].
For `CN1CCCC[C@@H]1CCN1c2ccccc2Sc2ccc(S(C)=O)cc21` (stereo not given in full), the AC50 entry was “inactive”.
The same measure, in the same setting: the same measure for `CCOc1ccc(CN(C(=O)c2oc3ccccc3c2C)C2CCS(=O)(=O)C2)cc1` (stereo not given): 12.6 µM (active).
For the compound `C=C1c2cccc(O)c2C(O)=C2C(=O)[C@@]3(O)C(O)=C(C(N)=O)C(=O)[C@@H](N(C)C)[C@@H]3[C@@H](O)[C@H]12`, the activity, negative = inhibition was -10.9% [at 25.6 µM].
Turning to `O=C(O)[C@H]1CN(CCCP(=O)(O)O)CCN1`, the AC50 entry is “inactive”.
Same read-out and setting: the same measure for `CC(=O)NNC(=O)C(O)(c1ccccc1)c1ccccc1`: “inactive”.
Same read-out and setting: the same measure for `COC(=O)[C@H]1C[C@@H]1[C@H](NC(=O)c1cccnc1)c1ccccc1`: 5.01 µM (active).
Still for that read-out and setting: the same measure for `O=C(c1ccco1)N1CCC2(CCCN(Cc3ccncc3)C2)CC1`: 5.01 µM (active); for `C[N+]1(CCOc2ccc([N+](=O)[O-])cc2)CCOCC1`: “inactive”; for `COc1cccc(Cn2nnc3c(=O)[nH]c(C4CCCN(C(=O)c5ccccc5Cl)C4)nc32)c1` (stereo not given): 2 µM (active).
As for `CCOC(=O)CNC(=O)c1cccnc1`, the activity, negative = inhibition was 4.45% [at 11.4 µM].
Consider `COc1cc(/C=C(\C#N)C(N)=O)cc(CSc2nc3ccccc3s2)c1O`, for which the concentration at half-maximal activity (AC50) was 3.98 µM (active).
Same read-out and setting: the same measure for `CO[C@]1(C2=NCCN2)COc2ccccc2O1`: “inactive”; for `CCn1c(-c2ccccc2Cl)nn(CC(=O)Nc2cc(Cl)ccc2Cl)c1=S`: 5.01 µM (active).
The same measure, in the same setting: the same measure for `N#C/C(=C\c1ccc(O)c(O)c1)C(N)=O`: “inactive”.
The same measure, in the same setting: the same measure for `COC(=O)[C@@]1(Cc2ccccc2)[C@H]2c3cc(C(=O)N4CCCC4)n(Cc4ccc(S(C)(=O)=O)cc4)c3C[C@H]2CN1C(=O)c1ccccc1`: 3.16 µM (active); for `Cc1ccc(C2C(C(=O)c3ccco3)=C(O)C(=O)N2c2nnc(C)s2)cc1` (stereo not given): “inactive”.
Regarding `CN1C[C@H](c2ccccc2)C(O)([C@]2(c3ccccc3)CN(C)C[C@@H](c3ccccc3)C2=O)[C@H](c2ccccc2)C1` (stereo not given in full), the activity, negative = inhibition was -0.704% [at 11.4 µM].
Regarding `C/C(CCN1CCCc2nc(C)c(C)cc21)=N\O[C@@H](C)c1cn([C@H](CO)Cc2ccccc2)nn1`, the AC50 was 2 µM (active).
Same read-out and setting: the same measure for `C=CCNC(=O)C1CCN(S(=O)(=O)CC)CC1`: “inactive”; for `COC(=O)[C@@]1(Cc2ccccc2)[C@H]2c3cc(C(=O)N4CCCC4)n(CCc4ccccn4)c3C[C@H]2CN1C(=O)c1ccccc1`: 2 µM (active).
Same read-out and setting: the same measure for `O=C(O)CN1CCN(Cc2ccccc2)C1=O`: “inactive”.
On the same count and under the same terms, the same measure for `CC(C)CN1CCCC2(CCN(C(=O)c3cnccn3)CC2)C1`: 25.1 µM (active); for `Cc1ccccc1/C=C1\OC(=O)c2ccccc21`: “inactive”; for `COc1ccc(C/C(N)=N/OC(=O)Cc2ccccc2)cc1OC`: 3.16 µM (active).
For the compound `Cc1noc(C)c1-c1ccc2ncnc(N3CCOCC3)c2c1`, the concentration at half-maximal activity (AC50) was 31.6 µM (active).
On the same count and under the same terms, the same measure for `CC(=O)Nc1ccc(NCN2C(=O)C3C4CCC(C4)C3C2=O)cc1` (stereo not given): “inactive”.
Same read-out and setting: the same measure for `COc1ncc2nc(-c3ccc(F)cc3)c(=O)n(C)c2n1`: 20 µM (active); for `COCCn1c(=O)c(-c2cccc(C#N)c2)nc2cnc(Oc3ccc(OC)cc3)nc21`: 2.51 µM (active); for `O=C(Nc1ccc(C(=O)Nc2ccc(C(=O)Nc3ccc(S(=O)(=O)O)c4cc(S(=O)(=O)O)cc(S(=O)(=O)O)c34)cc2)cc1)Nc1ccc(C(=O)Nc2ccc(C(=O)Nc3ccc(S(=O)(=O)O)c4cc(S(=O)(=O)O)cc(S(=O)(=O)O)c34)cc2)cc1`: “inactive”.
As for `Cc1ccc(CSc2nnc3c(n2)OC2(Nc4ccccc4-3)C(=O)Nc3ccc(F)cc32)cc1` (stereo not given), the activity, negative = inhibition was -12.4% [at 2.29 µM].
For the compound `O=C(Nc1ccc2c(c1)Cc1ccccc1-2)[C@@H]1[C@H](C(=O)O)[C@]2(Cl)C(Cl)=C(Cl)[C@@]1(Cl)C2(Cl)Cl`, the activity, negative = inhibition was -22% [at 11.4 µM].
On to `Cc1oc(=O)c(NC(=O)c2ccccc2)cc1C(=O)c1ccccc1`, for which the AC50 is 7.94 µM (active).
As to `Cc1nn(CC(=O)NCCN2CCOCC2)c(C)c1[N+](=O)[O-]`, the AC50 entry is “inactive”.
On the same count and under the same terms, the same measure for `COc1ccc(-c2nnc3n2N=C(C)CS3)cc1`: “inactive”.
Same read-out and setting: the same measure for `COc1ccccc1-c1cncnc1Nc1ccc(F)cc1`: 0.158 µM (active); for `CN(C)CCNc1oc(COc2ccc(Cl)cc2Cl)nc1C#N`: “inactive”.
For the compound `CN(C)C(=O)c1ccc(-c2ccc3ncnc(N4CCOCC4)c3c2)cc1`, the AC50 is 15.8 µM (active).
The same measure, in the same setting: the same measure for `COc1nc(C)nc(Cl)c1NC1=NCCN1`: “inactive”; for `COc1ccc(NC(=O)C2c3cc(OC)c(OC)cc3C(=O)N(C)C2c2cccnc2)cc1OC` (stereo not given): 25.1 µM (active).
In the case of `C[C@@H]1[C@H]2CC[C@@H]3[C@@H]4CC=C5C[C@@H](N(C)C)CC[C@]5(C)[C@@H]4CC[C@@]32CN1C`, the AC50 entry was “inactive”.
The same measure, in the same setting: the same measure for `COc1ccc(NC(=O)CSC2=NC(=O)CC(C)=N2)cc1`: “inactive”.
With `CCN1C(=O)[C@H]2[C@H]3[C@H](O)[C@H](O)C/C(=N/OCC(C)C)[C@@H]3CC[C@@H]2C1=O`, the activity, negative = inhibition is -6.7% [at 11.4 µM].
Take `Cn1c(/C=N/NC(=O)c2ccccc2Br)nc2ccccc21`: the AC50 was 10 µM (active).
The same measure, in the same setting: the same measure for `Cc1nc(SCC(=O)Nc2ccc3c(c2)OCCO3)c2oc3ccccc3c2n1`: 7.94 µM (active).
Consider `COc1cccc2cc(NC(=O)C3CCCCC3)c(=O)oc12`, for which the AC50 result is “inactive”.
Still for that read-out and setting: the same measure for `N#C/C(=C\c1cn[nH]c1-c1ccccc1)C(=O)NC1CCCCCC1`: 7.08 µM (active); for `CN1CCc2c(c3ccccc3n2C)C1`: “inactive”; for `COc1ncc2nc(-c3ccc(F)cc3)c(=O)n(Cc3ccc(F)cc3)c2n1`: 3.16 µM (active).
The same measure, in the same setting: the same measure for `Cc1cc(-c2ccc(Cl)cc2)oc(=O)c1NC(=O)c1ccccc1`: “inactive”; for `CC(C)NNC(=O)c1ccncc1`: “inactive”.
On the same count and under the same terms, the same measure for `Cc1ccc(C(=O)N2C3C=CC(C3)C2(C(F)(F)F)C(F)(F)F)cc1` (stereo not given): 1.12 µM (active).
With `Cc1cc(C)c2cc(CN(Cc3nnnn3Cc3ccc(F)cc3)C3CCCC3)c(=O)[nH]c2c1`, the AC50 was 10 µM (active).
On the same count and under the same terms, the same measure for `CC1CCC(C(C)C)C(OCC(O)CN2CCN(Cc3ccccc3)CC2)C1` (stereo not given): “inactive”; for `Cc1ccc(NC(=O)N(Cc2ccco2)C(C)c2ccco2)cc1C` (stereo not given): 3.16 µM (active); for `CN1Cc2c(C(=O)OC(C)(C)C)ncn2-c2ccsc2C1=O`: “inactive”.
With `Cc1ccc(OCC(=O)Nc2ccccc2N2CCOCC2)c(C)c1`, the AC50 is 14.1 µM (active).
On the same count and under the same terms, the same measure for `COc1ccccc1-c1nc(NCCNC(C)=O)c2ccccc2n1`: “inactive”; for `COc1ccc(/C(C)=N/NC(=O)c2ccc(N(C)C)cc2)cc1`: “inactive”.
Still for that read-out and setting: the same measure for `CCNc1ncc2nc(CCc3ccccc3)c(=O)n(CCC#N)c2n1`: 15.8 µM (active); for `COc1cc2c(cc1OC)-c1cc3ccc(OC)c(OC)c3c[n+]1CC2`: “inactive”.
Take `CN(C)c1ncc2nc(-c3ccccc3)c(=O)n(C)c2n1`: the AC50 result is “inactive”.
As to `CN(C)CCCO[C@H]1[C@@H]2OC(C)(C)O[C@@H]2O[C@@H]1[C@H](O)CO`, the activity, negative = inhibition was 1.58% [at 25.6 µM].
Take `CC(C)(C)c1onc(OCP(=O)(O)O)c1C[C@@H](N)C(=O)O`: the AC50 entry is “inactive”.
With `O=Nc1c(O)n(Cc2ccc(Cl)cc2)c2ccccc12`, the half-maximal activity concentration (AC50) is 17.8 µM (active).
As to `N=C(N)SCc1nc2ccccc2c(=O)n1-c1ccccc1Cl`, the activity, negative = inhibition is -15.4% [at 2.29 µM].
In the case of `COc1cccc2cc3c(=O)oc4ccccc4c3nc12`, the activity, negative = inhibition is -6.03% [at 2.29 µM].
As to `C[C@@H](C(=O)Nc1ccc2ccccc2c1)[C@H]1C[C@]1(C)[C@H](NS(=O)(=O)c1ccc2ccccc2c1)c1ccccc1`, the half-maximal activity concentration (AC50) was 7.94 µM (active).
Same read-out and setting: the same measure for `CCC(C)NCc1ccc(C(=O)OC)o1` (stereo not given): “inactive”; for `COCC(=O)N1CCC2(CCCN(C(=O)Nc3cccc(C#N)c3)C2)CC1`: “inactive”.
Regarding `COC(=O)C1=C(C)NC2=C(C(=O)CCC2)C1c1cn(Cc2ccc(Cl)cc2Cl)nc1-c1ccccc1` (stereo not given), the AC50 was 2.51 µM (active).
The same measure, in the same setting: the same measure for `O=c1[nH]n(-c2cccc(Cl)c2)c2ncccc12`: “inactive”; for `COc1ccc(C(=O)Nc2ccc(OCC(F)(F)C(F)F)c(C(F)(F)F)c2)cc1OC`: “inactive”.
Turning to `COCCn1c(=O)c(C)nc2cnc(N3CCN(C)CC3)nc21`, the AC50 entry was “inactive”.
On the same count and under the same terms, the same measure for `Cn1ncc(Cl)c1C(=O)Nc1cccnc1`: “inactive”; for `COc1ccc(-c2cc(CNC(C)=O)on2)cc1`: “inactive”; for `CO[C@H]1COC(=O)[C@H](C)NC(=O)C/C=C\[C@@H](C)[C@@H](NS(=O)(=O)c2ccc(C)cc2)COC(=O)[C@H](OCc2ccccc2)/C=C\[C@@H]1C`: 3.16 µM (active).
`CCCCCNCc1cccc(Br)c1`: the AC50 entry was “inactive”.
The same measure, in the same setting: the same measure for `COc1ccc(Oc2ncc3nc(-c4cc(F)cc(F)c4)c(=O)n(C)c3n2)cc1`: 5.01 µM (active).
On the same count and under the same terms, the same measure for `O=[N+]([O-])c1ccccc1/C=N/n1c(COc2ccccc2)n[nH]c1=S`: 5.01 µM (active); for `O[C@H](CN1CCN(c2cccc(Cl)c2)CC1)C(c1ccccc1)c1ccccc1`: “inactive”; for `COC(=O)c1c(NC(=O)CC2Nc3ccccc3NC2=O)sc(C)c1C` (stereo not given): 3.55 µM (active).
Take `O=S(=O)(O)c1ccc2c(N=Nc3cccc4ccccc34)c(O)c(S(=O)(=O)O)cc2c1`: the activity, negative = inhibition was 5.97% [at 11.4 µM].
On to `CN(C)CC/C=C1\c2ccccc2CSc2ccccc21`, for which the AC50 result is “inactive”.
Same read-out and setting: the same measure for `Cc1cc(C)cc(NC(=O)N2CCCC2C(=O)Nc2ccc(-n3cnnn3)c(C)c2)c1` (stereo not given): 5.01 µM (active); for `COc1ccccc1-c1cc(NCc2cccc(C)c2)ncn1`: 6.31 µM (active); for `CS(=O)(=O)Nc1cccc(-c2ccc3ncnc(Nc4ccc(F)cc4)c3c2)c1`: 7.94 µM (active).
Still for that read-out and setting: the same measure for `C=CCn1c(SCC(=O)Nc2c(C)n(C)n(-c3ccccc3)c2=O)nc2sc(C)c(-c3ccccc3)c2c1=O`: 2.51 µM (active); for `FC(F)(F)c1cc(-c2ccco2)nc(NCc2cccs2)n1`: 25.1 µM (active).
As to `COc1ccccc1C(=O)NC(=S)N1CCCc2ccccc21`, the AC50 result is “inactive”.
Turning to `C[C@@]12CCC(=O)C=C1CC[C@@H]1[C@@H]2[C@H](O)C[C@]2(C)[C@@H]1CC[C@]2(O)C(=O)COC(=O)CCC(=O)O`, the AC50 entry was “inactive”.
Still for that read-out and setting: the same measure for `COc1cccc(Cn2c(=O)cnc3cnc(Oc4cccc(Cl)c4)nc32)c1`: 5.01 µM (active).
`O=[N+]([O-])c1ccc([C@@H](Nc2ccccc2)c2ccc3cccnc3c2O)cc1`: the activity, negative = inhibition is -23.7% [at 11.4 µM].
Turning to `COc1ccc(NC(=S)Nc2ccccc2)cc1`, the activity, negative = inhibition is -19.5% [at 11.4 µM].
As to `COc1ccc(Cn2nnnc2C(c2ccccc2Cl)N2CCC(C(N)=O)CC2)cc1` (stereo not given), the AC50 was 12.6 µM (active).
